The text below walks through data of PubChem BioAssay (NCATS).

Test [1] has as its target Cytochrome P450 3A4 (Homo sapiens) (UniProt P08684). As to the kind of experiment: qHTS Assay for Inhibitors and Substrates of Cytochrome P450 3A4 (AID 884). Note: nearly all actives have a fitted effect of over 50% in size. Note: potency is the fitted concentration of half-maximal effect. An outline of the steps: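 Luminescent readout of luciferin produced by CYP3A4 (20 nM) dealkylation of Luciferin-PPXE, 25 uM (its KM). NADPH-driven reaction ran 60 min at RT after 10 min compound preincubation; data scaled to 57 uM ketoconazole as 100% inhibition.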
(In general: Quantitative high-throughput screening tests each substance at several concentrations.)

Test [2] is described as follows: qHTS Assay for Lipid Storage Modulators (AID 1519; calls by dose curve). Conditions: Drosophila S3 cells, BODIPY lipid droplet/cell ratio, laser cytometry, cells loaded with oleic acid; for activity change, negative = inhibition: at 57.5 µM (top of the series). An outline of the steps:
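Cells seeded at 5,000 per well were treated with compounds over a concentration series and loaded with oleic acid (400 uM, as added). Lipid droplet fluorescence (488 nm excitation, 500-530 nm channel) was read by laser-scanning cytometry and normalized to 20 uM Triacsin C.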

The target in test [3] is Ubiquitin carboxyl-terminal hydrolase 1 (Homo sapiens) (UniProt O94782). As to the kind of experiment: Inhibitors of USP1/UAF1: Pilot qHTS (AID 504865).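 Note: rhodamine fluorescence freed from ubiquitin-rhodamine substrate followed over time; top concentration of the series differs between compounds; % is set by controls: 0 for no effect and ±100 for the full control effect; nearly all actives have a fitted effect of over 35% in size.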 Summed up: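 Enzyme-free wells gave the negative control, while test wells held 1nM USP1/UAF1 preincubated with compound for 15 min at room temperature. Ub-Rho at 150nM final started the reaction, and fluorescence at 480/540 nm was recorded kinetically.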
Sequence of Ubiquitin carboxyl-terminal hydrolase 1 (Homo sapiens) (O94782 whole entry, looked up): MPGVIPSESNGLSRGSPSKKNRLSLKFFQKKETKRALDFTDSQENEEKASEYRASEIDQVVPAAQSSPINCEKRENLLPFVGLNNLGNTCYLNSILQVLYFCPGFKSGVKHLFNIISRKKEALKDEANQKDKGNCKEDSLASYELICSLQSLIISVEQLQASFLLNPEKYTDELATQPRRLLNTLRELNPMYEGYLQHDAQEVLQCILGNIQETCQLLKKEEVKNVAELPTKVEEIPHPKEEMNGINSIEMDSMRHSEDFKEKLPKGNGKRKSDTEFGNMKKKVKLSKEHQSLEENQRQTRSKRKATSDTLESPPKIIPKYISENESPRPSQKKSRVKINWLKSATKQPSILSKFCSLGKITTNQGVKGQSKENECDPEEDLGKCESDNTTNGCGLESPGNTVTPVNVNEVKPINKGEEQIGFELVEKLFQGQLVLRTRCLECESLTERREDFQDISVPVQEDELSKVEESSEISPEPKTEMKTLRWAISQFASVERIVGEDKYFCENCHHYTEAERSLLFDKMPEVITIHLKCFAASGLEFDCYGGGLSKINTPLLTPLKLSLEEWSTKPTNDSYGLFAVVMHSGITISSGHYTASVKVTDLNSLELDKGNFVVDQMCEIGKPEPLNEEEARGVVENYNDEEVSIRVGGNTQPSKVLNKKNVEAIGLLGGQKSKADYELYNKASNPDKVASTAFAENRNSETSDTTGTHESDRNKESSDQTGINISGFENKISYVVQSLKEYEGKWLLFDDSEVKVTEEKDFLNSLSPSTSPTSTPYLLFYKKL

Test [4] can be described thus: Primary qHTS for small molecule stabilizers of the endoplasmic reticulum resident proteome: Secreted ER Calcium Modulated Protein (SERCaMP) assay (AID 1508630). Note: % is set by controls: 0 for no effect and ±100 for the full control effect. Summed up:
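The SH-SY5Y reporter protocol was run at 3 concentrations up to 38.3 uM (primary) or 11 concentrations (follow-up): 16 h compound, 100 nM thapsigargin for 4 h, then extracellular luciferase luminescence.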

The nature of test [5]: AP1 Signaling Pathway (AID 357; active = well fitted curve in either direction with a large enough effect, not every such curve was filed as active;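 note: ME-180 reporter cells stimulated with EGF at its EC50 level; % is set by controls: 0 for no effect and ±100 for the full control effect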). The note with it: ME-180 AP-1-bla reporter, EGF-induced, beta-lactamase ratio, 5 h; at 7.69 µM (top of the series) unless noted. Summed up:
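Cells are seeded overnight, exposed to compound titrations and an EC50 level of EGF for 5 hours at 37 °C, then loaded with CCF4 dye for 2.5 hours. Beta-lactamase activity under the AP-1 element is read as a blue/green ratio.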

Test [6] concerns the target Cytochrome P450 1A2 (Homo sapiens) (UniProt P05177). Briefly: p450-cyp1a2 (AID 410; calls by dose curve; note: potency is the fitted concentration of half-maximal effect;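 for activity change, negative = inhibition: -100% = full effect of reference inhibitor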). Summed up:
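O-Demethylation of luciferin 6' methyl ether by human CYP1A2 is monitored as luciferase luminescence. Substrate sits at Km (100uM); enzyme is 20nM. Values are scaled to 57 uM furafylline as maximal inhibition.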

In test [7] the target is Glucocorticoid receptor (Homo sapiens) (UniProt P04150). As to the kind of experiment: GR-GFP Redistribution (AID 450;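 active = compounds whose dose series gives a full or clear partial fitted curve of increased nuclear translocation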; note: potency is the fitted concentration of half-maximal effect). Conditions: U2OS GR-GFP nuclear translocation, laser cytometry, 2 h.
Sequence of Glucocorticoid receptor (Homo sapiens) (P04150 whole entry, looked up, the tested form may be a part): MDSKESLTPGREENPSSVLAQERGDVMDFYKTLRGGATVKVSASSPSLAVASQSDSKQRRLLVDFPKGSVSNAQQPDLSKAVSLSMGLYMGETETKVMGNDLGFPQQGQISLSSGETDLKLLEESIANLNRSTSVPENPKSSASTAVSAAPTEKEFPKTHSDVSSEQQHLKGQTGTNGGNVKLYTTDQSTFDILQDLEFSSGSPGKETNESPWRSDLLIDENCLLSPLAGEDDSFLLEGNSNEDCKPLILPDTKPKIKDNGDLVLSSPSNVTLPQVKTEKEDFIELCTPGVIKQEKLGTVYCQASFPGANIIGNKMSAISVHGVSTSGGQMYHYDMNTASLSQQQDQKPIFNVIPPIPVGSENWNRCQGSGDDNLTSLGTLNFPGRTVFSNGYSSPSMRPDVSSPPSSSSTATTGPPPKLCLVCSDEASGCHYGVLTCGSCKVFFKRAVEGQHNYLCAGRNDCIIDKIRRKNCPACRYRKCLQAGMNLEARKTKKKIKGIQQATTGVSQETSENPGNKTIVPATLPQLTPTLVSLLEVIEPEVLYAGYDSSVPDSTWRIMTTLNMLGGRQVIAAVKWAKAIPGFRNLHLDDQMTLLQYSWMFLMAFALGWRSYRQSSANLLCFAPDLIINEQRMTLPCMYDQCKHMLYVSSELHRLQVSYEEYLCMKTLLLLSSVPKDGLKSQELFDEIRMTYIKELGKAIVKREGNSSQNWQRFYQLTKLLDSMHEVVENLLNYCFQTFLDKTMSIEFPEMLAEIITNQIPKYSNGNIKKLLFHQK
For test [8] the target is unchanged. Briefly: GR-EFC Redistribution (AID 451; calls by dose curve; note: potency is the fitted concentration of half-maximal effect). The note with it: CHO-K1 GR-EFC translocation, beta-gal luminescence, 2 h. An outline of the steps: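 CHO-K1 cells expressing nuclear EA and GR-ED fragments of b-gal; compounds titrated up to 46 uM final, 2 h at 37 C. GR nuclear translocation read as complemented b-gal luminescence after 1 h RT detection.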
Test [9] deals with Mitogen-activated protein kinase 10 (Mus musculus) (UniProt Q61831). Briefly: JNK3 AlphaScreen Assay (AID 530; active = well fitted curve in either direction with a large enough effect, not every such curve was filed as active;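 note: kinase came from lysate of stimulated human HepG2 cells; signal reports phosphorylation of biotinylated GST-cJun 1-79 at Ser73 with 10 µM ATP; % is set by controls: 0 for no effect and ±100 for the full control effect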). Summed up: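 Activity was read by AlphaScreen after JNK3-containing HepG2 lysate (cytokine pre-activated) phosphorylated biotinylated GST-cJun with 10 uM ATP at room temperature. Phospho-Ser73 cJun antibody with Protein-A acceptor beads provided detection.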
In general terms: In Alpha technology, singlet oxygen from a donor bead excites a nearby acceptor bead.

The target in test [10] is Cytochrome P450 3A4 (Homo sapiens) (UniProt P08684). Briefly: qHTS Assay for Activators of Cytochrome P450 3A4 (AID 885). Note: nearly all actives have a fitted effect of over 65% in size. Summed up: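 Using 20nM recombinant human CYP3A4 in potassium phosphate (200mM), substrate Luciferin-PPXE at 25uM, luminescent luciferin detection followed a 60-min RT NADPH reaction; data scaled to 57 uM ketoconazole.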
Sequence of Cytochrome P450 3A4 (Homo sapiens) (P08684 whole entry, looked up): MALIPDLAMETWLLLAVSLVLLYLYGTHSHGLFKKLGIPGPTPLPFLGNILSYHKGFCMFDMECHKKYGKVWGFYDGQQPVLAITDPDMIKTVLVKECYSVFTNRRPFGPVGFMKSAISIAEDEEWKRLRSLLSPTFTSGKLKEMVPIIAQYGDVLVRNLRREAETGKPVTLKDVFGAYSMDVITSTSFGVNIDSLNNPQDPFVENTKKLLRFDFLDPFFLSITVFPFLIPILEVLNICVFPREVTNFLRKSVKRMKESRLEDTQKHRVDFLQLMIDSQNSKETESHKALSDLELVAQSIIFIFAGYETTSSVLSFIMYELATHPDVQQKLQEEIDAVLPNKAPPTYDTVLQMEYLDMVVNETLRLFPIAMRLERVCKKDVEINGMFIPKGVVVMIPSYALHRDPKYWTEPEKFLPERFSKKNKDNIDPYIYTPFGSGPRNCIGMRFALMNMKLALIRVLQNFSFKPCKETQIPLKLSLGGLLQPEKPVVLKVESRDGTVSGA
Test [11] can be described thus: Confirmation and Secondary Assay for Modulators of Hemoglobin Beta Chain Splicing at IVS2 705 locus (AID 930).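 Note: HeLa cells stably expressing the EGFP-705 splicing reporter; GFP fluorescence per well restored by corrected splicing of the IVS2-705 intron in EGFP; % of control where 0% means no effect.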 Summed up: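 Fluorescence gain (488 nm laser, 500-520 nm PMT) reflects restored correct splicing of a mutant IVS2-705 intron inside EGFP in stably transfected HeLa cells after 2-day compound treatment.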
The nature of test [12]: Stat Signaling Pathway (AID 446; active = well fitted curve in either direction with a large enough effect, not every such curve was filed as active;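 note: ME-180 cervical cancer cells given 40 pM IL-6 alongside compound; SIE-controlled beta-lactamase reporter measured as 460/530 nm FRET emission ratio; % is set by controls: 0 for no effect and ±100 for the full control effect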). Conditions: ME-180 (cervical carcinoma) SIE beta-lactamase reporter, IL-6 stimulated, 5 h; at 7.69 µM (top of the series) unless noted. An outline of the steps:
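Overnight-plated ME-180 cells bearing a STAT Inducible Element beta-lactamase reporter; 5 h co-exposure to compound and 40 pM IL-6; values normalized to 300 pM IL-6 and 125 nM JAK inhibitor controls.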

For test [13], the target named is 3',5'-cyclic-AMP phosphodiesterase 4B (Homo sapiens) (UniProt Q07343). As to the kind of experiment: qHTS Assay for Inhibitors of PDE-IV (AID 607; active = well fitted activation curve with a large enough effect in the main read-out, with a control signal flat, not every such curve was filed as active; note: % of control where 0% means no effect). Summed up: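 Live HEK293 cells with a modified cyclic nucleotide-gated (CNG) channel report intracellular cAMP via membrane-potential dye fluorescence (ex 535/em 590 nm). Endogenous PDE-IV was targeted. Compounds were tested at up to 22.9 uM final; RO 20-1724 100 uM served as control.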
Sequence of 3',5'-cyclic-AMP phosphodiesterase 4B (Homo sapiens) (Q07343 whole entry, looked up): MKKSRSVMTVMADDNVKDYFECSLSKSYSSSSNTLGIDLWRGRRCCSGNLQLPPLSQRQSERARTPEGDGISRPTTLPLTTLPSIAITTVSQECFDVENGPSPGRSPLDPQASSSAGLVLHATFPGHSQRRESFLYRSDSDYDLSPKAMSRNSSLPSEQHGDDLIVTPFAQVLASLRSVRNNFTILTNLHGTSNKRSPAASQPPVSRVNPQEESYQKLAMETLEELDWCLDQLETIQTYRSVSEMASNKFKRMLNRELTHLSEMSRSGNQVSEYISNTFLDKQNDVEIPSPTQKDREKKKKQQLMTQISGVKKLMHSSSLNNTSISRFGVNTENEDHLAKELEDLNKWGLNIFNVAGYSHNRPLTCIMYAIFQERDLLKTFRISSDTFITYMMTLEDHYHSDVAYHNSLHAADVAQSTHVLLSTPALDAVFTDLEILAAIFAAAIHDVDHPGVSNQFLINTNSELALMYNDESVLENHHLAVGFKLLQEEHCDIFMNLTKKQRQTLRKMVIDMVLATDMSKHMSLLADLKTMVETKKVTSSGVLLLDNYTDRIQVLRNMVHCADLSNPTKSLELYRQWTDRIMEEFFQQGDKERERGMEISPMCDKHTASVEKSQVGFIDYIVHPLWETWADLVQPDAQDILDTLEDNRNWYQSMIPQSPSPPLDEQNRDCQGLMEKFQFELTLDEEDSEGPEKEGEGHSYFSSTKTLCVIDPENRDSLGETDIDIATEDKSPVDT

Test [14] deals with Lysosomal acid glucosylceramidase (Homo sapiens) (UniProt P04062). As to the kind of experiment: Glucocerebrosidase-p2 (AID 348; in the data active = potency below about 10 µM; note: potency is the fitted concentration of half-maximal effect). The note with it: purified GBA, blue fluorogenic substrate, 40 min. Summed up: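 Normal human glucocerebrosidase (0.2 nM) with blue fluorogenic substrate (80 uM final) in citrate/phosphate pH 5.9 with 10mM sodium taurocholate, 0.01% tween-20; 40 min RT, NaOH/glycine stop; fluorescence Ex 365/Em 440; AC50 from a titration from 0.6 nM upwards.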

For test [15], the target named is Dual specificity protein kinase CLK4 (Homo sapiens) (UniProt Q9HAZ1). As to the kind of experiment: qHTS Assay for Inhibitors of CDC-like Kinase 4 (ADP-FP Assay) (AID 1795).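 Note: recombinant human CLK4 phosphorylating RS repeat peptide at 1 µM ATP; % is set by controls: 0 for no effect and ±100 for the full control effect; nearly all actives have a fitted effect of over 60% in size.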 An outline of the steps: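 Kinase activity was followed as ADP output, converted from fluorescence polarization with a calibration curve. Reactions ran one hour at low ATP (1 uM) with RS peptide substrate.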

Test [16] deals with Rap guanine nucleotide exchange factor 3 (Homo sapiens) (UniProt O95398). Briefly: Confirmatory qHTS for antagonist of cAMP-regulated guanine nucleotide exchange factor 3 (EPAC1) (AID 1645880).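 Note: plate controls were DMSO only for no effect and full effect of the ATA control for full effect; nearly all actives have a fitted effect of over 55% in size.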 An outline of the steps:
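Released BODIPY-GDP fluoresces less than Rap1-bound BODIPY-GDP; the signal is followed at 480/540 nm at 5-min intervals over 30 min, after 5 min at room temperature. Reactions contain 100 nM EPAC1, 250 nM RAP1B-BODIPY-GDP and 50 uM GDP; results are normalized to ATA and DMSO.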

Test [17] has the same target. As to the kind of experiment: Confirmatory qHTS for agonist of cAMP-regulated guanine nucleotide exchange factor 3 (EPAC1) (AID 1645881).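 Note: EPAC1 catalysed release of BODIPY-GDP from Rap1B seen as fluorescence loss; nearly all actives have a fitted effect of over 75% in size.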
The target of test [18] is Rap guanine nucleotide exchange factor 4 (Homo sapiens) (UniProt Q8WZA2). As to the kind of experiment: Confirmatory qHTS for agonist of cAMP-regulated guanine nucleotide exchange factor 4 (EPAC2) (AID 1645884).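 Note: nucleotide exchange releases bodipy-GDP from Rap1 and this lowers its fluorescence; % is set by controls: 0 for no effect and ±100 for the full control effect; nearly all actives have a fitted effect of over 65% in size.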
Sequence of Rap guanine nucleotide exchange factor 4 (Homo sapiens) (Q8WZA2 whole entry, looked up): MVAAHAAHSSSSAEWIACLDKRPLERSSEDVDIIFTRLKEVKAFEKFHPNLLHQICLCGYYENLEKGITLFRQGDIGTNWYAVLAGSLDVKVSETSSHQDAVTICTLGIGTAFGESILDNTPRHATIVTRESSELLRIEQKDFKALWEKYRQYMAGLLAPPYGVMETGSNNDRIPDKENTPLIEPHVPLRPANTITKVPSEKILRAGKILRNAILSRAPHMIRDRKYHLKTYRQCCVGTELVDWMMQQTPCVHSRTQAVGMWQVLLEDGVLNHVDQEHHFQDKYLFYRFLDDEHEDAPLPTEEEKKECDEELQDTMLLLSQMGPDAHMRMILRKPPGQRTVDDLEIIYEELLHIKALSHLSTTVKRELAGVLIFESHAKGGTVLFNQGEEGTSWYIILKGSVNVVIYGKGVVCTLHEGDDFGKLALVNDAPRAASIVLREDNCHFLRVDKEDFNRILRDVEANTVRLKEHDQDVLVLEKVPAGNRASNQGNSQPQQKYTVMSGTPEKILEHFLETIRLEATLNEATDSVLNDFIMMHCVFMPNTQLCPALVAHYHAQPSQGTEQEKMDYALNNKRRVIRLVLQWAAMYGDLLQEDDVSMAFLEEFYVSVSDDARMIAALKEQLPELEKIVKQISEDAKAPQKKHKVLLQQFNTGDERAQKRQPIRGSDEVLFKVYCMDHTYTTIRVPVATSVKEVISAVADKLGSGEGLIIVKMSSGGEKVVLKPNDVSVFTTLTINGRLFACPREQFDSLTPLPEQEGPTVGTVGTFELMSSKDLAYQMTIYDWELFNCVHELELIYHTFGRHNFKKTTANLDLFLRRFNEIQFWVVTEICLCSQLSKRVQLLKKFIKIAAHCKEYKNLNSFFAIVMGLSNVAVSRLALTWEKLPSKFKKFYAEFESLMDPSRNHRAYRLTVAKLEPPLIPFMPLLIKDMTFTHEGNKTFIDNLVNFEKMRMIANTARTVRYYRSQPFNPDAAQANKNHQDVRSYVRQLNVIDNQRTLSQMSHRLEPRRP
The target is the same in test [19]. As to the kind of experiment: Confirmatory qHTS for antagonist of cAMP-regulated guanine nucleotide exchange factor 4 (EPAC2) (AID 1645885). Note: % is set by controls: 0 for no effect and ±100 for the full control effect; nearly all actives have a fitted effect of over 25% in size.
Test [20] in a line: NFAT Signaling Pathway (AID 444; active = well fitted curve in either direction with a large enough effect, not every such curve was filed as active). The note with it: Jurkat NFAT-bla M1, carbachol, beta-lactamase ratio, 5 h; at 7.69 µM (top of the series) unless noted. An outline of the steps:
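Jurkat cells with NFAT-driven β-lactamase reporter and co-expressed M1 receptor, stimulated with carbachol (final 1 uM, ~EC50), compound titration, 5 h at 37 °C. CCF4 loaded 1 h at RT; 460/530 nm ratio gave %activity and AC50.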

The mark [21] stands for this setting: measured here: cell count channel max response.
Where [22] appears, read: measured here: lipid channel max response.

Records with an inconclusive call do not appear. Active and inactive are the calls of the source. Unless noted, calls come from the whole dose curve; as a rule, active = well fitted curve in the direction sought with a large enough effect; inconclusive = small, poorly fitted or top-dose-only effect, or another doubt; inactive = no such curve, though single readings can be large; an effect the other way counts as inactive or inconclusive.

Sequence of Rap guanine nucleotide exchange factor 3 (Homo sapiens) (O95398 whole entry, looked up): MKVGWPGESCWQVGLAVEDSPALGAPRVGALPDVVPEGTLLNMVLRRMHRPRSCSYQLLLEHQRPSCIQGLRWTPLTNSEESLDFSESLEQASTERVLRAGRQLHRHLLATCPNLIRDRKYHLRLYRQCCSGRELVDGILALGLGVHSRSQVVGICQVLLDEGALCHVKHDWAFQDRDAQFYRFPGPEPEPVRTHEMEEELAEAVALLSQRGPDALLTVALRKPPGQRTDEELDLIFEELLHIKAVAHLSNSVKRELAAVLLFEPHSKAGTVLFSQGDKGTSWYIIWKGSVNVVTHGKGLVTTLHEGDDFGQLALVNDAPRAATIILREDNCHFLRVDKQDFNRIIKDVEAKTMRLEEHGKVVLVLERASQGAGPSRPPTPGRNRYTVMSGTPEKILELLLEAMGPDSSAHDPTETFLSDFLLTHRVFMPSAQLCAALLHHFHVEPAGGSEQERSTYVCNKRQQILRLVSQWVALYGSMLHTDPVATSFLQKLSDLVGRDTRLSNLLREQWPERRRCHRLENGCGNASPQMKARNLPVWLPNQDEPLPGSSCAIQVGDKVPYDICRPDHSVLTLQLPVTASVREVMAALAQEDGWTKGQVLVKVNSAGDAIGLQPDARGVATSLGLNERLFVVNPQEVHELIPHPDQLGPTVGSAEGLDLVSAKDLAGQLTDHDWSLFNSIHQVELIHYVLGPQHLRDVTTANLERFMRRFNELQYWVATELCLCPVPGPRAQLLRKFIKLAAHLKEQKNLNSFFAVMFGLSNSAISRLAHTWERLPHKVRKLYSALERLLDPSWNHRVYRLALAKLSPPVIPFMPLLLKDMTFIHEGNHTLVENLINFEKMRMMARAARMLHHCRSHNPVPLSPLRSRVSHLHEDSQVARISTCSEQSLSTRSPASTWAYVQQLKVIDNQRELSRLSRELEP

Regarding `O=C(O)c1cc(=O)c2cccc(O)c2[nH]1`, the Potency result in test [1] and in test [3] was “inactive” in each case. Further, the activity change, negative = inhibition in [2] was 14.6% (inactive). Also, the results for the max response in [2] (setting [21]) and in test [2] (setting [22]) were 27.2% and 50.3%, respectively. The outcome in [4] was inactive.

On to `Cc1cccc(CNc2ncnc3ccc(-c4c(C)noc4C)cc23)c1`, for which the results for the activity change, negative = inhibition in test [5] and in test [2] were 14.8% (inactive) and -3.45% (inactive), respectively. Also, the Potency is 5.01 µM (active) in [6], > 46 µM (inactive) in test [7], > 46 µM (inactive) in [8] and 0.794 µM (active) in test [1]. In addition, the Potency result in [9] and in test [10] was “inactive” in each case. Also, the call in [11] and in test [4] was inactive. Besides, the max response in test [2] (setting [21]) is -9.91%; in test [2] (setting [22]) it was -10.6%.

As to `O=C(c1ccncc1)N1CCC2(CC1)CCN(c1ccncc1)CC2`, the activity change, negative = inhibition in [5] was -16.4% (inactive); in test [2] it was 1.78% (inactive). The activity, negative = inhibition in test [12] is 5.08% (inactive). In addition, the Potency in [8] was > 46 µM (inactive). Further, the Potency result in [9] and in [13] was “inactive” in each case. In addition, the results for the max response in test [2] (setting [21]) and in test [2] (setting [22]) were -11.6% and -7.91%, respectively. Further, the outcome in test [4] was inactive.

As for `COc1cccc(-c2ccc3ncnc(NCc4ccccc4OC)c3c2)c1`, the Potency in test [7] and in test [8] was > 46 µM (inactive) throughout. In addition, the Potency result in test [9], in test [13] and in test [3] was “inactive” throughout. Also, the compound was called inactive in [11] and in test [4]. Besides, the activity change, negative = inhibition in [2] was 5.94% (inactive). Besides, the max response in test [2] (setting [21]) was -19.3%; in test [2] (setting [22]), -13.1%.

`COc1ccc(-n2c(=O)c(-c3ccc(Cl)cc3)nc3cnc(N(C)C)nc32)cc1`: the Potency is > 11.4 µM (inactive) in [14], 10 µM (active) in test [6], > 9.22 µM (inactive) in test [7] and > 46 µM (inactive) in test [8]. The Potency entry in [9], in [15], in test [3], in [16], in test [17] and in test [18] was “inactive” throughout. Further, in test [19], the Potency entry is “inactive”. Besides, the outcome in test [4] was inactive.

For `CS(=O)(=O)c1ccc(Cn2c3c(c4cc(F)cc(F)c42)CCC[C@H]3CC(=O)O)cc1`, the Potency entry in test [6], in test [9] and in test [10] was “inactive” each time. The Potency in test [7] and in test [8] was > 46 µM (inactive) each time. The activity change, negative = inhibition in test [2] was -2.09% (inactive). Also, the figures for the max response in [2] (setting [21]) and in [2] (setting [22]) were 15% and 14.3%, respectively. Further, the outcome in [4] was inactive.

For `N#CCCn1c(=O)c(-c2cccs2)nc2cnc(N3CCOCC3)nc21`, the values for the Potency in test [14], in test [7] and in test [8] were > 11.4 µM (inactive), > 9.22 µM (inactive) and > 46 µM (inactive), respectively. Also, the activity change, negative = inhibition in [5] is 3.31% (inactive); in test [20], -28.6% (inactive). Also, in test [12], the activity, negative = inhibition is 17.9% (inactive). Further, the Potency entry in test [9], in test [13], in test [15], in test [16], in test [17] and in [18] was “inactive” each time. In addition, the Potency result in test [19] was “inactive”. Besides, the outcome in [4] was inactive.

As to `O=C(c1cc(C(F)(F)F)cc(C(F)(F)F)c1)N1CCC2(CC1)CN(c1ccncc1)C2`, the activity change, negative = inhibition in [5] is 13% (inactive); in [2], 2.27% (inactive). For the same compound, the Potency entry in test [6] was “inactive”. For the same compound, the activity, negative = inhibition in test [12] is 3.13% (inactive). In test [8], the Potency is > 46 µM (inactive). For the same compound, the max response was -2.54% in [2] (setting [21]) and 0.518% in test [2] (setting [22]). The outcome in [4] was inactive.
